Screening data as filed in PubChem.
MK inhibit – blocks S. pneumoniae mevalonate kinase; purified MK, PK/LDH-coupled NADH absorbance 340 nm; inhibition, % at 10 µM; hit rate 0.48% among 65,000;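 active = ranked among the strongest by inhibition in the single 10 µM screen, a fixed top-ranked set picked for dose follow-up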
Abs 340nm – absorbance at 340 nm; compound absorbance at 340 nm, fold over control; 65,000 tested, under 10 active; fold change at 10 µM;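 active = at 10 µM dose, initial 340 nm absorbance at least 2 fold that of control wells; inactive = change under 2 fold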;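 also: initial absorbance extrapolated from kinetic A340 decline of NADH oxidation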
Fluor 339 460 – intrinsic fluorescence of library compounds, ex339/em460 – biochemical, MLSMR library, data from DPM-DC assay, artefact control, profiling panel. hit rate 5.5% among 65,000. compound autofluorescence, ex339/em460 nm, NADH buffer; hits give high values; 1 = no-compound wells, NADH background. fluorescence fold increase at 10 µM;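 active = at 10 µM, mean starting fluorescence two-fold or more over control wells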;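 also: signal is the first read of a kinetic run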
Spn PMK inh – S. pneumoniae PMK inhibition | hit rate 0.49% among 65,000 | purified PMK, PK/LDH-coupled NADH absorbance 340 nm | inhibition, % at 10 µM;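 active = top-ranked compounds by inhibition in the single 10 µM screen, taking a fixed number of the strongest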
NADH coupling – inhibition of NAD/NADH coupling enzymes, library profiling; coupled PK/LDH NADH assays, four targets; IC50, µM (top dose mostly 10 µM); hit rate 0.02% among 65,000; AID 774;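 active = single-dose screening hits from any of four coupled enzyme assays that gave an IC50 when retested across doses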;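 also: the DPM-DC format reads NADH fluorescence rather than 340 nm absorbance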
DPM-DC inhibit – S. pneumoniae DPM-DC inhibition | AID 556 | calls only at 10 µM | hit rate 0.49% among 65,000 | purified DPM-DC, PK/LDH coupled NADH fluorescence;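 active = the 320 compounds with the highest percent inhibition in the single-dose primary screen, excluding strongly autofluorescent ones, cut at about 32% in these data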;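 also: kinetic rate of NADH fluorescence loss reporting ADP formed by the decarboxylase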
Of the large screens only hits and unclear results are named; the others gave an inactive call. Shown are actives, neighbours in structure and some others; about 6.5% of the full set was active somewhere.

Cn1c(Cc2ccccc2)nnc1SCC(=O)c1ccc(Br)s1	none
N#Cc1nc(-c2ccc(OCc3ccccc3)cc2)oc1NCc1cccnc1	none
N#C/C(=C\C1CC=CCC1)c1nc2ccccc2[nH]1 (stereo unspecified)	DPM-DC inhibit active
O=C(O)c1ccc(COc2ccc3c4c(c(=O)oc3c2)CCC4)o1	Fluor 339 460 3.5 (not shown: DPM-DC inhibit)
Cc1cc(NC(=O)c2cc(C3CC3)on2)no1	MK inhibit 57.0
Cc1noc(C)c1COC(=O)c1ccc(-c2nc3ccccc3s2)s1	Fluor 339 460 4
CCc1cc2c(=O)c(-c3cscn3)coc2c(CN(C)C)c1O	Fluor 339 460 2.3 (not shown: DPM-DC inhibit)
CC(C)NCC(O)Cn1c2c(c3ccccc31)CCc1c-2cnn1-c1ccccc1 (stereo unspecified)	Fluor 339 460 3.9 (not shown: DPM-DC inhibit)
Cn1c(=O)c2c(nc(SCC(=O)Nc3ccc(N4CCOCC4)c(Cl)c3)n2C)n(C)c1=O	none
N#Cc1nc(-c2ccccc2F)oc1NCc1ccccc1	Fluor 339 460 2.1 (not shown: DPM-DC inhibit)
O=C1CC(=O)CC(c2ccccc2Cl)C1	none
CCOC(=O)c1ccc(NC(=O)N2CCN(Cc3cccc(F)c3)CC2)cc1	none
CCSc1nc2c(c(=O)[nH]1)C(c1ccccn1)C1=C(CC(C)(C)CC1=O)N2 (stereo unspecified)	Fluor 339 460 2.24 (not shown: DPM-DC inhibit)
COC(=O)CCn1nnc(-c2cccs2)n1	none
O=C(O)c1ccc2cc[nH]c2c1	none
Cc1ccc(C(C(=O)NCCc2ccccc2)N(C(=O)c2csnn2)C2CC2)o1 (stereo unspecified)	none
Cc1ccc2nc(-c3ccccn3)oc2c1	Fluor 339 460 3
O=C(CN1CCN(C2CCCCC2)CC1)c1ccc2cc[nH]c2c1	Fluor 339 460 2.1 (not shown: DPM-DC inhibit)
CCNC(=O)CSc1nc2cc(OC)c(OC)cc2c(=O)n1CCC1=CCCCC1	none
CC(C)CCn1nnnc1C(c1ccc(F)cc1)N1CCN(C(=O)c2ccco2)CC1 (stereo unspecified)	Spn PMK inh 26
CCOc1ccc(-c2cc(C(=O)N3CCN(c4ccccn4)CC3)c3ccccc3n2)cc1	none
COC(=O)c1c(C#N)c(N)nc2c1CCC2	Fluor 339 460 3 (not shown: DPM-DC inhibit)
Cc1ccc2[nH]c(-c3cccc(N)c3)cc2c1	Fluor 339 460 3.8 (not shown: DPM-DC inhibit)
CC(C(=O)NCc1cccnc1)N1C(=O)c2ccccc2C1=O (stereo unspecified)	none
CC(NC(=O)OC1CCCCC1)N1C(=O)C2C3C=CC(C3)C2C1=O (stereo unspecified)	none
CCOC(=O)C1=C(N)OC2=C(C(=O)CC(C)(C)C2)C1c1ccccc1OCC#N (stereo unspecified)	none
COc1ccccc1N/C(N)=N/c1nc(CSc2ccc(C)cc2)cc(=O)[nH]1	none
CCCn1c(SCC#N)nc2c(c1=O)C1(CCCC1)Cc1ccccc1-2	none
Cc1cc2n(n1)C(c1ccsc1)Nc1ccccc1-2 (stereo unspecified)	Fluor 339 460 2.4
Cc1cccc(OCCSc2cc(C)nc(N)n2)c1	none
O=C(CCN1C(=O)c2ccccc2C1=O)NC1=NCCS1	Spn PMK inh 51
COc1ccccc1CNc1nc2nc(C)cc(=O)n2[nH]1	none
CCn1c2ccccc2c2cc(/C=N/n3cnnc3)ccc21	Fluor 339 460 5 (not shown: DPM-DC inhibit)
CCC(C)(C)NC(=O)C(c1cccnc1)N(CCOC)C(=O)Cn1nnc2ccccc21 (stereo unspecified)	none
CNc1oc(-c2ccc(OCc3ccccc3)cc2)nc1C#N	none
O=C(CSc1nccn1-c1ccc(Cl)cc1)NCc1ccc2c(c1)OCO2	none
Cc1cc(-n2c(=O)c(C#N)cc3c(=O)n4ccccc4nc32)no1	Fluor 339 460 3.83 (not shown: DPM-DC inhibit)
O=C1CC(c2ccccc2)CC(O)=C1C=NCC1CCCO1 (stereo unspecified)	Spn PMK inh 38
c1ccc(N2CCN(Cc3ccsc3)CC2)nc1	none
O=c1oc2c(CN3CCOCC3)c(O)c(Cl)cc2c2c1CCC2	Fluor 339 460 3.8 (not shown: DPM-DC inhibit)
